Source: ChEMBL document CHEMBL1961873, “Compounds: GSK PKIS; Assays: Nanosyn kinase panel” (2012)

Assays:
[1] = target: Dual specificity protein kinase CLK3 (Homo sapiens) (UniProt P49761); conditions: at 1 µM;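 note: each value is the mean inhibition of CLK3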
[2] = target: Dual specificity tyrosine-phosphorylation-regulated kinase 1A (Homo sapiens) (UniProt Q13627); conditions: at 0.1 µM
[3] = target: Dual specificity tyrosine-phosphorylation-regulated kinase 1A (Homo sapiens) (UniProt Q13627); conditions: at 1 µM
[4] = target: Dual specificity tyrosine-phosphorylation-regulated kinase 1B (Homo sapiens) (UniProt Q9Y463); conditions: at 0.1 µM
[5] = target: Dual specificity tyrosine-phosphorylation-regulated kinase 1B (Homo sapiens) (UniProt Q9Y463); conditions: at 1 µM
[6] = target: T1, Dual specificity tyrosine-phosphorylation-regulated kinase 2 (Homo sapiens) (UniProt Q92630); conditions: at 0.1 µM
T1 sequence (whole entry): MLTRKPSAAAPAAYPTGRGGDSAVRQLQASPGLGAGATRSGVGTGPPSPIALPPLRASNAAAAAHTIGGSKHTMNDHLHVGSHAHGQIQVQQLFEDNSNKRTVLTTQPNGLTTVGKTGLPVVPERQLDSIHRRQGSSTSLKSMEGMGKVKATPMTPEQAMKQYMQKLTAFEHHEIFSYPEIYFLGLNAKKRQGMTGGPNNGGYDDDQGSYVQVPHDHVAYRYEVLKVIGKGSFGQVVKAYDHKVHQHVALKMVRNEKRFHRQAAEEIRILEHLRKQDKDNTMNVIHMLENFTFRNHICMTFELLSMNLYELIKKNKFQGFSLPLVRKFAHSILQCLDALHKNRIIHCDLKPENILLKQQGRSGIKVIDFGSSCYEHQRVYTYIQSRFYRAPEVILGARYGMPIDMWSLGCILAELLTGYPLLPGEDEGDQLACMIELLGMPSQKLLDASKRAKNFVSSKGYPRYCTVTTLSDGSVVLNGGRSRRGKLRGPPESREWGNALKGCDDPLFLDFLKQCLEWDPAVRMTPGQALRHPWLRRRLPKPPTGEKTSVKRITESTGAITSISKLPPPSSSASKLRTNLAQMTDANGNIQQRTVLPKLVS

[7] = target: T1, Dual specificity tyrosine-phosphorylation-regulated kinase 2 (Homo sapiens); conditions: at 1 µM
[8] = target: Glycogen synthase kinase-3 alpha (Homo sapiens) (UniProt P49840); conditions: at 0.1 µM
[9] = target: Glycogen synthase kinase-3 alpha (Homo sapiens) (UniProt P49840); conditions: at 1 µM
[10] = target: Glycogen synthase kinase-3 beta (Homo sapiens) (UniProt P49841); conditions: at 0.1 µM
[11] = target: Glycogen synthase kinase-3 beta (Homo sapiens) (UniProt P49841); conditions: at 1 µM
[12] = target: Homeodomain-interacting protein kinase 1 (Homo sapiens) (UniProt Q86Z02); conditions: at 0.1 µM
[13] = target: Homeodomain-interacting protein kinase 1 (Homo sapiens) (UniProt Q86Z02); conditions: at 1 µM
[14] = target: T2, Homeodomain-interacting protein kinase 4 (Homo sapiens) (UniProt Q8NE63); conditions: at 0.1 µM
T2 sequence (whole entry): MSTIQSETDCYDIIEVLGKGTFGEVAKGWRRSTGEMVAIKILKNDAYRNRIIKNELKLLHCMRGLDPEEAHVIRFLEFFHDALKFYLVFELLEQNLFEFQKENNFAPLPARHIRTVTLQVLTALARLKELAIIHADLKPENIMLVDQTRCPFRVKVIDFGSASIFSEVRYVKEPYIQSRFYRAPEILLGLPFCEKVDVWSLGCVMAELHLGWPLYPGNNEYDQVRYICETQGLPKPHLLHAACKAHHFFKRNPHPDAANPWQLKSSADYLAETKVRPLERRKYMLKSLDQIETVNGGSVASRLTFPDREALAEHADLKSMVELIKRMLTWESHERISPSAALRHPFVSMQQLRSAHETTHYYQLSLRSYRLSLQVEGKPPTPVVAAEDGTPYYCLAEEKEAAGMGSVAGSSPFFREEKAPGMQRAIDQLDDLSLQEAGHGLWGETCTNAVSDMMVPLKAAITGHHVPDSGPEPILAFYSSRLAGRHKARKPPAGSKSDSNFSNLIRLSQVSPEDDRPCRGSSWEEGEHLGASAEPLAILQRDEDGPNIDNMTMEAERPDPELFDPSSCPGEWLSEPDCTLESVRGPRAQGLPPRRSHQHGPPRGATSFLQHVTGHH

[15] = target: T2, Homeodomain-interacting protein kinase 4 (Homo sapiens); conditions: at 1 µM
[16] = target: Mitogen-activated protein kinase 9 (Homo sapiens) (UniProt P45984); conditions: at 0.1 µM
[17] = target: Mitogen-activated protein kinase 9 (Homo sapiens) (UniProt P45984); conditions: at 1 µM
[18] = target: Mitogen-activated protein kinase 1 (Homo sapiens) (UniProt P28482); conditions: at 0.1 µM
[19] = target: Mitogen-activated protein kinase 1 (Homo sapiens) (UniProt P28482); conditions: at 1 µM
[20] = target: Mitogen-activated protein kinase 3 (Homo sapiens) (UniProt P27361); conditions: at 0.1 µM;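 note: each value is a mean inhibition figure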
Sequence of Mitogen-activated protein kinase 3 (Homo sapiens) (P27361 whole entry): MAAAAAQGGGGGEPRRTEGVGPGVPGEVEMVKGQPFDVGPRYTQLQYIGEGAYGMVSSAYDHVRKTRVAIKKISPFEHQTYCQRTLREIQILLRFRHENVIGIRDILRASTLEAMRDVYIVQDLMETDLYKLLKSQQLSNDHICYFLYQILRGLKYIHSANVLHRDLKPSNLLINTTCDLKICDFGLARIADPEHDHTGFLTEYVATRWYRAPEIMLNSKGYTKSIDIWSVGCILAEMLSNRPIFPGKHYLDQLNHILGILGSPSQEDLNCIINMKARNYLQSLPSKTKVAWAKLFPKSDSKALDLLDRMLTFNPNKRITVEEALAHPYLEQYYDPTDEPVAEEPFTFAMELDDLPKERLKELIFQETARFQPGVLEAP

Sequence of Dual specificity protein kinase CLK3 (Homo sapiens) (P49761 whole entry, looked up): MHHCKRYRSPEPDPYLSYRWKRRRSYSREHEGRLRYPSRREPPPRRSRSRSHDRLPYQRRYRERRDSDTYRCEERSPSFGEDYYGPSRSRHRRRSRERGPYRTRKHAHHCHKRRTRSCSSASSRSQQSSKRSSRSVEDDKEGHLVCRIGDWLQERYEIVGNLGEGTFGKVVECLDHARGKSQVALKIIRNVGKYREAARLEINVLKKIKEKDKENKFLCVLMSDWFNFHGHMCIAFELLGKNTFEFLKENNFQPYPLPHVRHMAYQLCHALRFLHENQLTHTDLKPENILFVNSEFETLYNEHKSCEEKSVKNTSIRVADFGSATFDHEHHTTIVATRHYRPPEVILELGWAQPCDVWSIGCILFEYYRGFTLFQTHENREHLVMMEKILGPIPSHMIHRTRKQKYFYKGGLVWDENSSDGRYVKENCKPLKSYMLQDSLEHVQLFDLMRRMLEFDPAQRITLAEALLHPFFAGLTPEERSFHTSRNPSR
Sequence of Glycogen synthase kinase-3 alpha (Homo sapiens) (P49840 2-483 limits assumed): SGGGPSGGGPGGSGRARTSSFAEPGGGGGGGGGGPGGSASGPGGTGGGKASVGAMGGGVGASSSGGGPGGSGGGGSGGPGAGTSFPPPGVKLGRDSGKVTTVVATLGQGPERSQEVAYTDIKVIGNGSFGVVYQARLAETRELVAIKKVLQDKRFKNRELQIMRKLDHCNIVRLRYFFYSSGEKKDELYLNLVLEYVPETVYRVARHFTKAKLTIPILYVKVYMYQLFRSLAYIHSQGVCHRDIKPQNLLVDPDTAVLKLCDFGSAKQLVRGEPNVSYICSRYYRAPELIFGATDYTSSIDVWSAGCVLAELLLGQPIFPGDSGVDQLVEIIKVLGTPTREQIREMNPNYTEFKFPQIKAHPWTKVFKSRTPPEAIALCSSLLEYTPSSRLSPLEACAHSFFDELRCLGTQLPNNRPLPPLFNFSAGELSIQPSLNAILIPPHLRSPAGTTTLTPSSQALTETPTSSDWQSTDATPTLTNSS
Sequence of Dual specificity tyrosine-phosphorylation-regulated kinase 1B (Homo sapiens) (Q9Y463 whole entry, looked up): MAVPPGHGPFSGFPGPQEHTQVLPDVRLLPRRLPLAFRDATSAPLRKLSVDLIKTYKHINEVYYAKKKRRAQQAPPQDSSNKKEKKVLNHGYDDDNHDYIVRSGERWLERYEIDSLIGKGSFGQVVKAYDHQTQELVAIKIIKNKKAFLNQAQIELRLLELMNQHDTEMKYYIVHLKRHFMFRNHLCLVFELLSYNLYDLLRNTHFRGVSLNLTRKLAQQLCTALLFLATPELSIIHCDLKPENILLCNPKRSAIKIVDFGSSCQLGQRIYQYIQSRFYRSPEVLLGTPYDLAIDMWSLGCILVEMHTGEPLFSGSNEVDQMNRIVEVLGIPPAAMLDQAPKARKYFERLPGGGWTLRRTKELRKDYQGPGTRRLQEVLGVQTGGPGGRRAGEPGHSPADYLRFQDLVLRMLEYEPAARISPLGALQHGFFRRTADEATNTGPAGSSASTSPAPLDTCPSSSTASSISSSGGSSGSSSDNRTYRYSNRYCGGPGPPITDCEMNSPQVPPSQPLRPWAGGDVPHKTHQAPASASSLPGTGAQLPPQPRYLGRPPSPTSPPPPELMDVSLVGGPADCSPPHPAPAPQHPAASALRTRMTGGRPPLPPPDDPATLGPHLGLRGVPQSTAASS
Sequence of Homeodomain-interacting protein kinase 1 (Homo sapiens) (Q86Z02 whole entry, looked up): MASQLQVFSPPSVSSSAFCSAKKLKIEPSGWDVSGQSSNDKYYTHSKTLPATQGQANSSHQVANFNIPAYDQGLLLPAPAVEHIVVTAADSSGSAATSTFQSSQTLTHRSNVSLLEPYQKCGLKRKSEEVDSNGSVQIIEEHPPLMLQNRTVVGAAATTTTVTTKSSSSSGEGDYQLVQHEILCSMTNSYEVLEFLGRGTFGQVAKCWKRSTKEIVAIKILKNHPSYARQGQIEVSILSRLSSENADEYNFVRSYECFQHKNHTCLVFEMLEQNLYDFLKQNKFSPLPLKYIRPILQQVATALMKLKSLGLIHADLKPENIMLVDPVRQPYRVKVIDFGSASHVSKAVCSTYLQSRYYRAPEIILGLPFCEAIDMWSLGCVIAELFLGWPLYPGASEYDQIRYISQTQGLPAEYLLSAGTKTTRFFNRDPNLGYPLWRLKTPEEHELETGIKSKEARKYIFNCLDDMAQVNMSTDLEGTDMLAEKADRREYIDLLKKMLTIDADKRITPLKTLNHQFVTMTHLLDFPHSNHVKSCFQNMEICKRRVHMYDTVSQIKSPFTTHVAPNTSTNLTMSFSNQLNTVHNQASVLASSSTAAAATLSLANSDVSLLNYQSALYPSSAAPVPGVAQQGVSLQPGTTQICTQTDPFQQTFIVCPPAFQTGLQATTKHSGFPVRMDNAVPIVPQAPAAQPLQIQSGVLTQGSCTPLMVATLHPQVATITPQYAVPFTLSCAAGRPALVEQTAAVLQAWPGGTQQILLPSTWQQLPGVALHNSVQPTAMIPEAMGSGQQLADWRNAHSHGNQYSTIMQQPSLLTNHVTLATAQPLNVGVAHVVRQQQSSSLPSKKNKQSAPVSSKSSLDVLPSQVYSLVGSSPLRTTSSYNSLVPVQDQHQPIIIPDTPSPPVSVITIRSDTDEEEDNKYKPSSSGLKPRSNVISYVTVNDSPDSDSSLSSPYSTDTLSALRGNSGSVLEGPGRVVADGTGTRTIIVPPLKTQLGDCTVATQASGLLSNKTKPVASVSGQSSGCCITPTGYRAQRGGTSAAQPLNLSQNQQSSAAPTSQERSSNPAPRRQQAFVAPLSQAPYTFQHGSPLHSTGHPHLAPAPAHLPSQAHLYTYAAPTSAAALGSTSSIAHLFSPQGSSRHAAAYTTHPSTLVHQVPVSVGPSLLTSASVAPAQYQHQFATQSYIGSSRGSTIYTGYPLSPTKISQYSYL
Sequence of Mitogen-activated protein kinase 1 (Homo sapiens) (P28482 whole entry): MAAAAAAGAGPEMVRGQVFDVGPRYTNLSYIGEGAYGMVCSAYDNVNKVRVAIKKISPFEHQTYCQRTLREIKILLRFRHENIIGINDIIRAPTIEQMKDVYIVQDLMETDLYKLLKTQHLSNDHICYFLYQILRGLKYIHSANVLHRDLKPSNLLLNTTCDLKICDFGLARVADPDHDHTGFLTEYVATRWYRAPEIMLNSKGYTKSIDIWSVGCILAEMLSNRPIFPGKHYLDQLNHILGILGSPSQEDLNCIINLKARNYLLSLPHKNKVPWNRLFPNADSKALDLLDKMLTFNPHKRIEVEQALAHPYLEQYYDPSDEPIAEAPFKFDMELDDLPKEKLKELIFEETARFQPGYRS
Sequence of Mitogen-activated protein kinase 9 (Homo sapiens) (P45984 whole entry, looked up): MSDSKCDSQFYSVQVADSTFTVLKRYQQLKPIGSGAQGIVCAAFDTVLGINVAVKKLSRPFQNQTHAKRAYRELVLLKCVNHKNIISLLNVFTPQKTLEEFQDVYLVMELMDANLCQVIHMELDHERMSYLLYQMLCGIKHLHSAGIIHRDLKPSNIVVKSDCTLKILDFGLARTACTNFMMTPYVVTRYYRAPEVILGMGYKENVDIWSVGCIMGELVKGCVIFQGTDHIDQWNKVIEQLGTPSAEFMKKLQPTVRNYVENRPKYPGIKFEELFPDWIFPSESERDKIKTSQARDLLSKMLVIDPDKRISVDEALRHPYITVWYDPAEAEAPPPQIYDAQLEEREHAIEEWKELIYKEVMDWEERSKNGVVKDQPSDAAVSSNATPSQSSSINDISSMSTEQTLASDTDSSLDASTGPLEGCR
Sequence of Glycogen synthase kinase-3 beta (Homo sapiens) (P49841 whole entry, looked up): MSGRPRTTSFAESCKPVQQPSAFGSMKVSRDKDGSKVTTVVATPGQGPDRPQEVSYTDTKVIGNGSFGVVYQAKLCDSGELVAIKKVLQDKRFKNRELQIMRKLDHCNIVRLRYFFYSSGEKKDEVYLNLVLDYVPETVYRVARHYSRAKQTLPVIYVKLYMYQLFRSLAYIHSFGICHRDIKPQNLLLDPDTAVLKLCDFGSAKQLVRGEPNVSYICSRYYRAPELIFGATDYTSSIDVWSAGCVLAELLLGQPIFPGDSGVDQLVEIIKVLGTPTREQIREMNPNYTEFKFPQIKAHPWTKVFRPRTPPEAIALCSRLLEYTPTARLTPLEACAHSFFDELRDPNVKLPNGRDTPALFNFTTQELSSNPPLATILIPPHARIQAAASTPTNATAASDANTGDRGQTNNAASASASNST

Row | Structure (SMILES) | inhibition [1] [%] | inhibition [2] [%] | inhibition [3] [%] | inhibition [4] [%] | inhibition [5] [%] | inhibition [6] [%] | inhibition [7] [%] | inhibition [8] [%] | inhibition [9] [%] | inhibition [10] [%] | inhibition [11] [%] | inhibition [12] [%] | inhibition [13] [%] | inhibition [14] [%] | inhibition [15] [%] | inhibition [16] [%] | inhibition [17] [%] | inhibition [18] [%] | inhibition [19] [%] | inhibition [20] [%]
1 | COc1cc2ncn(-c3cc(OCc4ccccc4C(F)(F)F)c(C(N)=O)s3)c2cc1OC | -2.17 | -1.02 | 2.2 | -4.5 | -2.84 | 1.73 | 3.25 | 0.16 | 4.9 | -0.65 | 7.21 | -1.28 | 4.22 | 10.1 | 40.6 | 1.63 | 2.16 | 4.18 | 6.38 | 5.3
2 | CCN1CCC(CC(=O)Nc2n[nH]c3nc(-c4cccs4)c(Br)cc23)CC1 | 4.44 | 4.33 | 20.6 | 4.83 | 22.3 | -0.64 | 14 | 46.6 | 78.3 | 26.6 | 68.7 | 3.88 | 6.48 | 2.06 | 8.88 | -5.62 | -3.11 | -4.72 | -6.9 | -1.1
3 | COc1cc2ncn(-c3cc(O[C@H](C)c4ccccc4Cl)c(C(N)=O)s3)c2cc1OC | 7.93 | -0.27 | 3.73 | -0.01 | 0.14 | 2.5 | 5.55 | 5.34 | 19.8 | 5.07 | 23 | 3.82 | 12.1 | 11.2 | 30.2 | 2.72 | 3.88 | 5.57 | 4.8 | 2.92
4 | Cn1cc(C=C2C(=O)Nc3cccnc32)c2ccccc21 | -1.26 | 2.68 | 10.6 | 0.78 | 4.49 | 2.52 | 4.08 | 4.33 | 12.2 | 3.54 | 8.9 | -0.99 | 13.8 | 1.64 | 15.2 | 3.04 | 6.24 | 2.02 | 2.73 | 2.22
5 | Cc1nnc(-c2ccc(C)c(-c3ccc(C(=O)Nc4cccc(C#N)c4)cc3)c2)o1 | 1.62 | 0.92 | 3.59 | 0.45 | 1.21 | 1.13 | 1.2 | 2.41 | 4.82 | 2.45 | 3.29 | -1.32 | -2.46 | 0.46 | 0.28 | 4 | 2.96 | 0.61 | 2.56 | 3.17
6 | CN1CCC(C(=O)Nc2n[nH]c3nnc(-c4ccccc4)cc23)CC1 | 2.52 | 7.11 | 33.9 | 7.12 | 31.9 | 4.83 | 9.37 | 79.5 | 85.7 |  |  | 3.96 | 9.2 | 0.93 | 4.44 | 4.37 | 5.52 | 7.18 | 5.71 | 5.71
7 | CS(=O)(=O)CCN(CC#N)Cc1ccc(-c2ccc3ncnc(Nc4ccc(OCc5cccc(F)c5)c(Cl)c4)c3c2)o1 | -4.13 | -2.78 | -0.17 | -4.49 | -3.08 | 0.54 | 0.76 | -1.48 | 0.08 | -2.26 | -0.38 | -6.53 | -4.34 | 0.31 | 2.79 | -0.56 | 2.18 | 3.93 | 1.9 | 1.67
8 | CCn1c(-c2nonc2N)nc2c(C#CC(C)(C)O)nc(CN3CCCC3)cc21 | 0.53 | 1.08 | 2.47 | 0.74 | 2.39 | -1.68 | 0.64 | 5.1 | 21.6 | 4.97 | 18.9 | -1.35 | 2.58 | -1.44 | 0.75 | 0.67 | -2.07 | -1.09 | 0.12 | 0.51
9 | COc1cc2ncn(-c3cc(OCc4ccccc4Cl)c(C(N)=O)s3)c2cc1OC | 4.39 | 0.59 | 4.21 | 1.28 | 0.48 | 0.19 | 2.53 | 2.18 | 9.18 | 1.21 | 9.93 | 0.06 | 5.3 | 7.28 | 45.1 | 2.23 | 4.49 | 0.95 | 1.08 | -0.15
10 | COC(=O)Nc1nc2cc(Oc3ccc(NC(=O)Nc4cccc(C(=O)O)c4)cc3)ccc2[nH]1 | 0.74 | -4.02 | -1.76 | -3.44 | -1.48 | 0.41 | -0.17 | -2.54 | 1.82 | -2.48 | 2.13 | -2.08 | 0.32 | 0.29 | 3.06 | -0.11 | -0.13 | 0.56 | 0.1 | 0.92
11 | NS(=O)(=O)c1ccc(N/N=C2\C(=O)Nc3ccc(C(=O)NCCc4c[nH]cn4)cc32)cc1 | 24.2 | 6.64 | 30.6 | 5.35 | 31.5 | 6.85 | 33.4 | 50.7 | 86.8 | 51 | 86.6 | 9.13 | 48.9 | 3.77 | 20.2 | 3.56 | 9.28 | 1.92 | 17.6 | 5.33
12 | CCn1c(-c2nonc2N)nc2cnc(Oc3cccc(NC(=O)c4ccc(OCCN5CCOCC5)cc4)c3)cc21 | 1.22 | 0.91 | 4.24 | 0.06 | 0.86 | 3.68 | 5.39 | 13.9 | 56.5 | 10.2 | 53.9 | 1.81 | 11.5 | 0.11 | 10.4 | 3.93 | 5.85 | 3.22 | 4.07 | 2.43
13 | COc1cc(C)c(NC(=O)CN(C)C)cc1Nc1nc(Nc2cccc(F)c2C(N)=O)c2cc[nH]c2n1 | 13.2 | 1.71 | 20 | 1.59 | 14.8 | 2.4 | 5.3 | -0.24 | 1.07 | -1.22 | 0.98 | 13.9 | 60.6 | 15.9 | 63.4 | 3.11 | 12.6 | 2.86 | 4.47 | 2.47
